Assay outcomes: PubChem, National Center for Advancing Translational Sciences (NCATS)
Casp1 inh – allosteric or competitive inhibitors of human caspase-1 | P29466 | Caspase-1 enzyme, Ac-WEHD-AFC fluorogenic rate | AID 900 | 75,000 compounds, 0.03% hits | Potency, µM (titrated, usually from 57.5 µM), usual class: inhibitors
TSHR agonist – TSH receptor (human) agonism | P16473 | HEK293-CNG-TSHR cells (CNG channel as cAMP sensor), membrane potential dye, cAMP | Potency, µM (titrated, usually from 57.1 µM), hits mostly activators | 73,000 compounds, 0.48% hits | AID 926; active means well fitted activation curve with a large enough effect in the main read-out, with a control signal flat, not every such curve was filed as active; inconclusive means small, poorly fitted or top-dose-only effect, or a change in a side signal; inactive means no such curve, though single readings can be large or run the other way; reference of the percent scale not stated here;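 further: the control signal comes from parental cells without the receptor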
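HEK 293 cells stably expressing TSHR and a cAMP-gated CNG channel; parental CNG-only cells as counterscreen. Cells preloaded 60 min with membrane potential dye plus 100 uM RO 20-1724, then compound 30 min; fluorescence read at 590 nm.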
Caspase-7 inhib – caspase-7 (human) inhibition, allosteric or competitive; P55210; 75,000 compounds, 0.02% hits; Potency, µM (top dose mostly 57.5 µM), usual class: inhibitors; recombinant caspase-7, Ac-DEVD-AFC fluorescence rate; AID 889; active means well fitted inhibition curve with a large enough effect in the main read-out, with a control signal flat, not every such curve was filed as active; inconclusive means small, poorly fitted or top-dose-only effect, or a change in a side signal
HEK293 cAMP cs – raises cAMP in parental HEK293 cells, TSHR agonist counter-screen; parental HEK293 CNG cAMP sensor, membrane potential fluorescence; Potency, µM (doses to about 57.1 µM), most hits filed as activators; 73,000 compounds, 2.5% hits; AID 938; further: nearly all actives have a fitted effect of over 55% in size
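Parental HEK 293 cells stably expressing a cAMP-gated CNG channel were loaded with membrane potential dye containing 100 uM RO 20-1724 for 60 min. Compound added for 30 min; depolarization read as fluorescence intensity at 590 nm.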
GBA activity – alters purified human glucocerebrosidase activity. P04062. purified enzyme, resorufin glucoside fluorescence (screen aimed at inhibitors), 20 min. Potency, µM. 48,000 compounds, 1.1% hits. AID 360; in the data active means potency below about 15 µM; inconclusive means mostly about 16 µM to 33 µM;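 further: the screen sought inhibitors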
Target sequence (P04062 whole entry, looked up): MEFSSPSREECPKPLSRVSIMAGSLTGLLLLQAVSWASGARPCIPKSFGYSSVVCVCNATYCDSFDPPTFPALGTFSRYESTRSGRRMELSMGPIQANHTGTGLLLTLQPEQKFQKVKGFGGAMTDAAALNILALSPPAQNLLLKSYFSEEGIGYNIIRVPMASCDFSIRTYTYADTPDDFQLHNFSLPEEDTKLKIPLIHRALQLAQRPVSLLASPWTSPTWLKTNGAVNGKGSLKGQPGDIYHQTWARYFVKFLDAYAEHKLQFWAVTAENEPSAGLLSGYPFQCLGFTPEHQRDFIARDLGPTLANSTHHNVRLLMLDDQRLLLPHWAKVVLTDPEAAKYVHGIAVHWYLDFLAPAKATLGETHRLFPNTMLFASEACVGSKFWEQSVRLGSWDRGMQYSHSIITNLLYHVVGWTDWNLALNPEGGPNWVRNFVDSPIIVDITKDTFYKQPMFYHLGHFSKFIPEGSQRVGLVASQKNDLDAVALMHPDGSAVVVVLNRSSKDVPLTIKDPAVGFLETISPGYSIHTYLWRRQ
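Compounds titrated against 0.2 nM normal enzyme, 30 uM resorufin beta-D-glucopyranoside substrate, citrate/phosphate buffer with taurocholate and tween-20, pH 5.9. Reaction ran 20 min at room temperature; fluorescence (Ex 548/Em 600) gave AC50.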
ERK AVP block – blocks ERK signaling stimulated by vasopressin; HEK293-V1b, vasopressin-stimulated pERK AlphaScreen; Potency, µM (titrated, usually from 57.5 µM), hits mostly inhibitors; 72,000 compounds, 0.99% hits; further: nearly all actives have a fitted effect of over 55% in size
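Overnight-seeded V1b-HEK293 cells in 1% FBS got compound, then vasopressin (25 nM final, 5 min, 37C), then lysis buffer. AlphaScreen detection of phospho-ERK; activity normalized to basal and full-stimulation controls.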
Large screens that a line does not name were inactive. Hits are enriched below; roughly 4.5% of the tested compounds scored in any of these assays. Unless noted, the call rests on the fitted dose curve; in most records, active means well fitted curve in the direction sought with a large enough effect; inconclusive means small, poorly fitted or top-dose-only effect, or another doubt; inactive means no such curve, though single readings can be large; an effect the other way counts as inactive or inconclusive.

COc1cccc(NC(=O)N(CCCN2CCOCC2)C(C)c2cc3cccc(OC)c3o2)c1 (stereo not given)	TSHR agonist inconclusive, HEK293 cAMP cs inconclusive, GBA activity 9.6
COc1ccc(OC2C=CC(c3ccccc3)OC2CO)cc1 (stereo not given)	none (no result: GBA activity)
CC(C)N(CCC(=O)c1ccc2ccccc2c1)Cc1ccccc1	ERK AVP block 32µM (no result: GBA activity)
CCNC(=O)C1CC(=O)N(Cc2ccc3c(c2)OCO3)C(=Nc2ccc(OCC)cc2)S1 (stereo not given)	TSHR agonist 32µM
O=C(NCCc1ccc(Cl)cc1)C1CCN(C(=O)c2sccc2-n2cccc2)CC1	ERK AVP block 16µM
COc1cccc2c1CCC1CC(=O)CC[C@@]21C (stereo not given in full)	none (no result: TSHR agonist, HEK293 cAMP cs, GBA activity)
O=c1[nH]c(C(F)(F)F)nc2c1nnn2Cc1ccccc1F	TSHR agonist inconclusive, HEK293 cAMP cs 25µM
Fc1ccc(Nc2ccnc(-c3ccc4c(c3)OCO4)n2)cc1	ERK AVP block inconclusive (no result: GBA activity)
CCOC(=O)N1CCC(n2c(SCC(=O)NCc3ccccc3)nc3ccccc3c2=O)CC1	none (no result: TSHR agonist)
CCN(c1cccc(C(F)(F)F)c1)S(=O)(=O)c1ccc2c(c1)CCN2C(=O)C1CC1	TSHR agonist inconclusive, HEK293 cAMP cs 25µM
COC(=O)[C@@]1(Cc2ccc(F)cc2)[C@H]2c3cc(C(=O)N(C)C)n(Cc4ccc(S(C)(=O)=O)cc4)c3C[C@H]2CN1C(=O)c1ccccc1	TSHR agonist inconclusive, HEK293 cAMP cs inconclusive (no result: GBA activity)
Cc1ccc2ccccc2c1COC(=O)c1nonc1N	TSHR agonist inconclusive, HEK293 cAMP cs 16µM (no result: GBA activity)
O=C(CSc1nnc(-c2cccnc2)n1Cc1ccco1)c1ccccc1	none
O=C(NCc1ccncc1)C12CC3CC(CC(C3)C1)C2	none
CC1=NN(c2ccc(S(=O)(=O)O)cc2)C(=O)/C1=C\c1ccc(Cl)cc1	none (no result: GBA activity)
N#CC1=C(N)S[C@H](C(=O)C23CC4CC(CC(C4)C2)C3)[C@H]1c1ccncc1	TSHR agonist 1.3µM, GBA activity inconclusive
COc1cccc(Cn2c(=O)c(CCc3ccccc3)nc3cncnc32)c1	none (no result: GBA activity)
COC(=O)N1CCC2(CC1)CCN(c1cccc(-c3ccccc3)c1)CC2	none (no result: GBA activity)
CCOc1cc(C(=O)OCc2ccc(C(=O)OC)o2)cc(Br)c1OC	TSHR agonist inconclusive, HEK293 cAMP cs 32µM
CSC(N)=NCCC[C@@H](N)C(=O)O	none (no result: GBA activity)
CC(C)C[C@H](NC(=O)[C@@H](NC(=O)N[C@@H](Cc1ccccc1)C(=O)O)[C@H]1CCN=C(N)N1)C(=O)N[C@H](C=O)Cc1ccccc1	none (no result: Casp1 inh, Caspase-7 inhib, GBA activity, ERK AVP block)
COC(=O)[C@@]1(Cc2ccc(F)cc2)[C@H]2c3cc(C(=O)N4CCCC4)n(Cc4cc(F)cc5c4OCOC5)c3C[C@H]2CN1C(=O)c1ccccc1	TSHR agonist inconclusive, HEK293 cAMP cs inconclusive (no result: GBA activity)
CCCOc1nc2c(c(=O)n(C)c(=O)n2C)n1Cc1cccc2ccccc12	TSHR agonist inconclusive, HEK293 cAMP cs 32µM, ERK AVP block inconclusive
O=C(c1cccc(F)c1)N1CCC2(CC1)CCN(c1ccncc1)CC2	TSHR agonist inconclusive, HEK293 cAMP cs 4µM (no result: GBA activity)
COc1ccc(-c2coc3cc(O)cc(O)c3c2=O)cc1	ERK AVP block 16µM (no result: GBA activity)
CO[C@@H]1COC(=O)C/C=C\[C@@H](C)[C@@H]2C=C[C@H](O)[C@@H](COC(=O)CCC[C@H]1C)O2	none (no result: GBA activity)
CCOC(=O)c1ccc(NC(=O)CCc2nc(-c3ccccc3Cl)no2)cc1	TSHR agonist inconclusive, HEK293 cAMP cs inconclusive, ERK AVP block inconclusive
Cn1c(=O)c2c(nc(NCc3ccco3)n2C/C=C/c2ccccc2)n(C)c1=O	ERK AVP block 32µM
O=C(NCCN1CCN(C(=O)NC2CCCCC2)CC1)NC1CCCCC1	none
C=C(CO)[C@H]1Cc2c(ccc3c2O[C@H]2COc4cc(OC)c(OC)cc4[C@@H]2C3=O)O1	none (no result: Casp1 inh, Caspase-7 inhib, GBA activity, ERK AVP block)
COC(=O)N1CCC2(CCCN(Cc3ccc(C#N)cc3)C2)CC1	none (no result: GBA activity)
COc1ccc(C(=O)COC(=O)c2ccco2)cc1	none
COc1ccc(C(=O)N(Cc2nc(-c3ccc(C)cc3)no2)C(C)C)cc1OC	none (no result: GBA activity)
COc1ccc(O[C@H]2C=C[C@@H](c3ccccc3)O[C@H]2COC(=O)CC/C(C)=N/O[C@@H]2O[C@H](COC(C)=O)[C@H](OC(C)=O)[C@H](OC(C)=O)[C@H]2OC(C)=O)cc1	none (no result: GBA activity)
N[C@@H](Cc1c[nH]c2ccccc12)C(=O)NCC(=O)O	none (no result: Casp1 inh, Caspase-7 inhib, GBA activity, ERK AVP block)
Cc1nnc(NC(=O)c2ccccc2Br)s1	GBA activity 3.9
CC(C)OC(=O)c1ccc(N2C(=O)C3CC=CCC3C2=O)cc1 (stereo not given)	none (no result: TSHR agonist)
CNc1ccc(C(O)(C(F)(F)F)C(F)(F)F)cc1C(O)(C(F)(F)F)C(F)(F)F	GBA activity 13, ERK AVP block inconclusive
CCC(=O)Nc1cc(C)c(NC(=O)C23CC4CC(CC(C4)C2)C3)cn1	none
CCn1c(CSc2nc3ccccc3s2)nc2ccccc21	Casp1 inh inconclusive, TSHR agonist inconclusive, HEK293 cAMP cs 4µM, ERK AVP block 40µM (no result: GBA activity)
Nc1cccc(-c2nc3ccccc3[nH]2)c1	none (no result: GBA activity)
CC(C)OC(=O)CSc1nnc(-c2cnccn2)n1Cc1ccco1	none
Cc1c(C(=O)OCCN2CCCCC2)oc2ccccc12	none (no result: TSHR agonist)
COc1c(-c2ccccc2)oc2c(ccc3occc32)c1=O	TSHR agonist inconclusive, HEK293 cAMP cs 40µM, ERK AVP block inconclusive (no result: GBA activity)
COc1ccc(-c2c3c(=O)n(C)c(=O)n(C)c3cn2-c2cc(OC)ccc2OC)cc1	TSHR agonist 25µM, ERK AVP block inconclusive
COc1ccc(OC)c(NC(=O)CSCc2cnn(-c3ccccc3)c2-n2cccc2)c1	TSHR agonist inconclusive, HEK293 cAMP cs 25µM
COc1cccc(-c2ccc3ncnc(N(C)Cc4ccco4)c3c2)c1	TSHR agonist inconclusive, HEK293 cAMP cs 15.8µM, ERK AVP block inconclusive (no result: GBA activity)
O=C(CSc1nnc(-c2ccc(O)cc2)n1Cc1ccco1)c1cccs1	TSHR agonist 10µM, ERK AVP block inconclusive (no result: GBA activity)
COC(=O)[C@@]1(Cc2ccc(OC)cc2)[C@H]2c3cc(C(=O)N(C)C)n(Cc4ccc(C)c(F)c4F)c3C[C@H]2CN1C(=O)c1ccccc1	TSHR agonist inconclusive, HEK293 cAMP cs 2.5µM (no result: GBA activity)
Cc1ccccc1CNc1ncnc2c1ncn2[C@@H]1O[C@@H](CO)[C@H](O)[C@@H]1O	TSHR agonist inconclusive, HEK293 cAMP cs 7.9µM (no result: GBA activity)
